This note sets out measurements from PubChem BioAssay AID624040 (The Scripps Research Institute Molecular Screening Center, 2012).

As a reminder, the inhibition is the drop in the measured response relative to a control, in per cent.

Several values for one entry are separate records, joined by “and”; a condition that tells them apart may be missing. Equal entries are not always repeated. Among all 360,000 compounds or so, about 2,100 (0.58%) were called active. This is one part of a sample in which actives are shown more often than they occur. Unmarked numbers belong to inactive results.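 Rule for the calls: active = inhibition above a per-plate cutoff, the mean of that plate's test compounds plus 3 SD (cut at about 27% in these data); inactive = the rest.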

Chain of Muscarinic acetylcholine receptor M5 (Homo sapiens) (P08912 whole entry, looked up): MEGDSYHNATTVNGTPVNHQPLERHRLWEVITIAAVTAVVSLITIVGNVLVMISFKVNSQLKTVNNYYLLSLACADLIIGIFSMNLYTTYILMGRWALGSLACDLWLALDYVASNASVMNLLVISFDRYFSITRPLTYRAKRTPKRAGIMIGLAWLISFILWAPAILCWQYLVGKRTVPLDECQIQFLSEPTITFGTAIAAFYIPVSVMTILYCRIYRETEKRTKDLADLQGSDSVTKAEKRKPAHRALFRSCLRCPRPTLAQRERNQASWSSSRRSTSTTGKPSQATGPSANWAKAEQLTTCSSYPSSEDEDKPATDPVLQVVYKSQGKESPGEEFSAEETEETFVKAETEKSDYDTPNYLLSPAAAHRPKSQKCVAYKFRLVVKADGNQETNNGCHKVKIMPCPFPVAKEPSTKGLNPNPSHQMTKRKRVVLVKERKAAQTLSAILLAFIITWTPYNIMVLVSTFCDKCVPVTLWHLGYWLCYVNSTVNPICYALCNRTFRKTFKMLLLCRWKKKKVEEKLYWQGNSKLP

This assay addresses Muscarinic acetylcholine receptor M5 (Homo sapiens) (UniProt P08912). Briefly: CHRM5 blockers of acetylcholine calcium response – CHO cells, Fluo-8 calcium fluorescence, primary screen (AID 624040).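 Note: 0% = acetylcholine EC80 with DMSO and 100% = DMSO without agonist.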 Conditions: CHO-hM5 cells, ACh EC80, at 3 µM, active compounds read high.
`CC(C)CN(C(=O)CSc1ncnc2sccc12)C1CCS(=O)(=O)C1` (centres undefined): the inhibition was 1.5%.
On to `Fc1cccc2ncnc(OCc3ccccc3)c12`, for which the inhibition is 4.79%.
Take `O=C1NC[C@@H](Cc2ccc(O)cc2)N(CCc2cccc(F)c2)C1=O`: the inhibition is 10.1%.
As for `O=C(CNC1CCCCC1)NCC1(c2ccccc2)CCCC1`, the figure is 27.1% (active); as for `C#CC(CCN1CCCCC1)(OC)c1ccccc1` (centres undefined), 30.6% (active); as for `CCN(CC)CCCC(C)n1c2nc(=O)[nH]c(=O)c-2nc2cc(Cl)ccc21` (centres undefined), 41.2% (active).
Then `Cc1cc2oc(=O)cc(CN3CCN(S(=O)(=O)c4cccs4)CC3)c2cc1C(C)C`, with 6.3%; and `C=CCN(c1ccccc1C(=O)NCC(=O)OCC)S(=O)(=O)c1ccc(C)cc1`, with 3.91%; and `Cc1ccc(C(=O)Nc2c(-c3ccccc3)[nH][nH]c2=O)cc1`, with -12.3%.
Take `CCc1ccccc1NC(=O)NCCN1CCCCC1`: the inhibition was -5.44%.
As for `CC(C)C(=O)Nc1ccc2c3c(cccc13)CC2`, the figure is -8.88%; as for `Cc1cccc(N2CCN(S(=O)(=O)c3ccc(-c4cc(C)no4)s3)CC2C)c1` (centres undefined), -1.63%; as for `Cc1ccc(C(c2nnnn2CS(=O)(=O)c2ccc(C)cc2)N2CCC(C(N)=O)CC2)cc1` (centres undefined), -9.51%.
Then `CC(C)C(=O)N1CCN(CCN=CC2=C(O)CC(c3ccco3)CC2=O)CC1` (centres undefined), with -10.8% and 8.17%.
As for `CC(=O)N1CCC(N(C(=O)Nc2ccc(Cl)cc2)C(C)C)CC1`, the figure is 12.4%; as for `c1ccc(COc2ccccc2CNCc2cccnc2)cc1`, 6.7%.
In the case of `O=C(CCCN=C1NS(=O)(=O)c2ccccc21)OCC(=O)c1ccc(F)c(F)c1`, the inhibition is 7.17%.
As for `CC(=O)N1CCCc2cc(S(=O)(=O)N3CCCC(C(=O)N4CCN(c5cccc(Cl)c5)CC4)C3)ccc21` (centres undefined), the figure is 39.3% (active); as for `CCCN(Cc1cc2cccc(C)c2[nH]c1=O)S(C)(=O)=O`, -2.81%.
Then `Cc1nc2ccccc2cc1OCc1ccc(F)cc1`, with 47.8% (active); and `COc1cc(CNc2ncnc3c2ncn3[C@H]2CN(Cc3cccs3)C[C@@H](CO)O2)cc(OC)c1OC`, with 10.9%.
Then `CCCCN(CCCC)CCNC(=O)CN1C(=O)COc2ccc(S(=O)(=O)N3CCOCC3)cc21`, with -0.51%.
Regarding `CC(C)c1ccc(NC(=O)CCN2C(=O)c3ccc([N+](=O)[O-])cc3C2=O)cc1`, the inhibition is -6.62%.
As for `CN(Cc1ccc(CNC[C@H]2O[C@@H](n3cnc4c(N)ncnc43)[C@H](O)[C@@H]2O)o1)S(C)(=O)=O`, the figure is -3.06%; as for `COc1ccc2[nH]c(=O)c(CN(Cc3cccnc3)S(=O)(=O)c3ccccc3F)cc2c1`, 27.3% (active); as for `N=c1n(Cc2ccc(Cl)cc2)c2ccccc2n1CC(O)c1ccco1` (centres undefined), 2.61%.
In the case of `CSc1ncc(C(=O)Nc2ccc(C)cc2C)c(C)n1`, the inhibition is 0.26%.
Then `O=C1C(Cl)=C(Oc2ccccc2)C(=O)c2ccccc21`, with 30.4% (active); and `O=C(NCc1ccccc1)C1=C[C@@H](C2CCCCC2)C[C@@H](OCc2ccc(CO)cc2)O1`, with 15.6%; and `COc1ccccc1OCCNC(=O)CCNC(=O)c1ccccc1Cl`, with 17.2%.
Then `CCCCn1nnnc1C(c1cccc(OC)c1OC)N1CCN(C/C=C/c2ccccc2)CC1` (centres undefined), with 47% (active).
As for `CCN1C(=O)CS/C1=N\c1nccs1`, the figure is -0.1%.
Turning to `CCc1ccc(N(C(=O)c2csnn2)C(C(=O)NC2CCCCC2)c2cccnc2)cc1` (centres undefined), the inhibition is -0.48%.
As for `CC1(C)Cc2nc3sc4c(SCC(=O)NC(c5ccccc5)c5ccccc5)ncnc4c3cc2CO1`, the figure is -8.35%.
Then `O=C(COc1ccccc1)Nc1cc2c3c(c1)CC(=O)N3CCC2`, with -0.99%; and `COC(=O)C1=C(C)N(c2ccc(C)cc2)/C(=C/c2ccc(O)cc2)C1=O`, with 3.87%.
As for `C[C@H](CO)N1C[C@H](C)[C@@H](CN(C)S(=O)(=O)c2ccc(F)cc2)OCc2cnnn2CCCC1=O`, the figure is -6.37%.
Consider `CCOC(=O)c1c(/N=C/C2C(=O)CC(C)(C)CC2=O)sc(C)c1C`, for which the inhibition is -2.97%.
On to `CCCCC(=O)NNC(=S)NC(=O)C(c1ccccc1)c1ccccc1`, for which the inhibition is 28.1% (active).
`CCN(CC)S(=O)(=O)c1ccc2nc(CSc3nnnn3-c3ccc(O)cc3)[nH]c2c1`: the inhibition was 10.1%.
Then `CCCCCc1c(-c2cccc(Br)c2)ncn1CCc1ccccc1OC`, with -1.26%; and `CC(=O)NC(CC(=O)Nc1nccs1)c1ccccc1` (centres undefined), with -3.08%.
In the case of `CC(C)(C)S(=O)(=O)N1Cc2cc(CO)cc(CCO)c2[C@H]1CCO`, the inhibition was -3.33%.
On to `Cc1ccc(N2C(=O)C3C(c4ccccc4)(C2=O)C3(c2ccccc2)c2ccccc2)cc1` (centres undefined), for which the inhibition was 15.6%.
For the molecule `CCOc1ccc(Br)cc1CSC(=N)N`, the inhibition is 30.2% (active).
In the case of `COC(=O)c1ccccc1NC(=O)CN(Cc1ccccc1)S(C)(=O)=O`, the inhibition is -12.2%.
As for `COc1ccccc1C(CNC(=O)c1cccc(NS(=O)(=O)c2ccc(Br)cc2)c1)N(C)C` (centres undefined), the figure is 93.8% (active); as for `CC(=O)c1ccc(S(=O)(=O)Nc2ccc(C(=O)NCC(c3ccccc3)N(C)C)cc2)cc1` (centres undefined), 0.82%.
For the molecule `COc1ccc(CN2CC(C(=O)NC3CCCCC3)CC2=O)cc1` (centres undefined), the inhibition was -0.55%.
